In all, about 5,500 compounds went through this assay and about 2,000 (36%) were called active. Another 18% or so got no clear call; they are omitted. Rule as the data show it: active = normalized growth mostly below about 0.91 (no sharp cut-off); inconclusive = no clear call, values can overlap the other calls; inactive = mostly above about 0.92. Some of the results follow.
Assay: chemical genetic growth profiling, strain panel (AID 1159580);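 also: tested at 20 µM; growth read once vehicle control cultures reached saturation at 30 °C; 1 = growth at the plate median or of vehicle wells; lower values mean less growth of the strain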
Conditions: S. cerevisiae deletion strains, growth OD

Measured: normalized growth

CNC(=O)[C@H]1O[C@@H](n2cnc3c(NCc4ccc(I)cc4)nc(Cl)nc32)[C@H](O)[C@@H]1O
inactive: locus YAL013W, strain DEP1, stronger effect = lower value 0.986 | locus YAL040C, strain CLN3, stronger effect = lower value 0.939 | locus YCL061C, strain MRC1 (second series), stronger effect = lower value 0.996 | locus YDR150W, strain NUM1, stronger effect = lower value 1 | locus YDR363W, strain ESC2, stronger effect = lower value 0.944 | locus YER002W, strain NOP16, stronger effect = lower value 0.97 | locus YGR078C, strain PAC10, stronger effect = lower value 0.99 | locus YJR075W, strain HOC1, stronger effect = lower value 0.999 | locus YMR263W, strain SAP30, stronger effect = lower value 0.995 | locus YMR307W, strain GAS1, stronger effect = lower value 1 | locus YNL128W, strain TEP1, stronger effect = lower value 0.981 | locus YNL175C, strain NOP13, stronger effect = lower value 0.962 | locus YNL197C, strain WHI3, stronger effect = lower value 0.98 | locus YNL224C, strain SQS1, stronger effect = lower value 0.997 | locus YNL322C, strain KRE1, stronger effect = lower value 0.972 | locus YOR083W, strain WHI5 (second series), stronger effect = lower value 0.918 | locus YPL055C, strain LGE1, stronger effect = lower value 0.937
